Measurements reported in PubChem BioAssay AID1159580 (chemical genetic matrix, 2015).
The whole screen tested about 5,500 compounds, of which about 2,000 (36%) were called active. About 18% were inconclusive and are not listed. Rule as the data show it: active = normalized growth mostly below about 0.91 (no sharp cut-off); inconclusive = no clear call, values can overlap the other calls; inactive = mostly above about 0.92. The list shows a part of the results.

Test: chemical genetic growth profiling, strain panel (AID 1159580);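 also: tested at 20 µM; growth read once vehicle control cultures reached saturation at 30 °C; 1 = growth at the plate median or of vehicle wells; lower values mean less growth of the strain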
Details: growth OD

Measured: normalized growth

Nc1ccc(C(=O)NCC(=O)O)cc1
inactive: S. cerevisiae deletion strains, locus YKL009W, strain mrt4, active compounds read low 1.02 | S. cerevisiae deletion strains, locus YKL068W, active compounds read low 1 | S. cerevisiae deletion strains, locus YKL085W, strain MDH1 (second series), active compounds read low 1.01 | S. cerevisiae deletion strains, locus YKL085W, strain MDH1, active compounds read low 1.01 | S. cerevisiae deletion strains, locus YKL160W, strain elf1, active compounds read low 1.04 | S. cerevisiae deletion strains, locus YKL190W, strain CNB1, active compounds read low 1 | S. cerevisiae deletion strains, locus YKR001C, strain vps1, active compounds read low 1.02 | S. cerevisiae deletion strains, locus YKR026C, strain gcn3, active compounds read low 1.01 | S. cerevisiae deletion strains, locus YKR091W, strain srl3, active compounds read low 0.999 | S. cerevisiae deletion strains, locus YLL001W, strain dnm1, active compounds read low 1 | S. cerevisiae deletion strains, locus YLL026W, active compounds read low 0.997 | S. cerevisiae deletion strains, locus YLL041C, strain sdh2, active compounds read low 1.01 | S. cerevisiae deletion strains, locus YLR027C, strain aat2, active compounds read low 1.03 | S. cerevisiae deletion strains, locus YLR039C, strain RIC1, active compounds read low 1.01 | S. cerevisiae deletion strains, locus YLR058C, strain SHM2, active compounds read low 0.998 | S. cerevisiae deletion strains, locus YLR102C, strain apc9, active compounds read low 1.02 | S. cerevisiae deletion strains, locus YLR113W, strain HOG1, active compounds read low 0.937 | S. cerevisiae deletion strains, locus YLR221C, strain rsa3, active compounds read low 1 | S. cerevisiae deletion strains, locus YLR258W, strain gsy2, active compounds read low 1.03 | S. cerevisiae deletion strains, locus YLR262C, strain YPT6 (second series), active compounds read low 1.02 | S. cerevisiae deletion strains, locus YLR262C, strain YPT6, active compounds read low 1.04 | S. cerevisiae deletion strains, locus YLR268W, strain sec22, active compounds read low 1.02 | S. cerevisiae deletion strains, locus YLR320W, strain mms22, active compounds read low 1.01 | S. cerevisiae deletion strains, locus YLR330W, strain CHS5, active compounds read low 1.01 | S. cerevisiae deletion strains, locus YLR342W, strain FKS1 (second series), active compounds read low 0.987 | S. cerevisiae deletion strains, locus YLR342W, strain FKS1, active compounds read low 1.02 | S. cerevisiae deletion strains, locus YLR357W, strain rsc2, active compounds read low 1.07 | S. cerevisiae deletion strains, locus YLR370C, strain arc18, active compounds read low 1.01 | S. cerevisiae deletion strains, locus YLR371W, strain rom2, active compounds read low 1 | S. cerevisiae deletion strains, locus YLR384C, strain iki3, active compounds read low 1.02 | S. cerevisiae deletion strains, locus YLR418C, strain cdc73, active compounds read low 1.04 | S. cerevisiae deletion strains, locus YML016C, strain PPZ1, active compounds read low 1 | S. cerevisiae deletion strains, locus YML032C, strain rad52, active compounds read low 1.01 | S. cerevisiae deletion strains, locus YML120C, strain ndi1, active compounds read low 1 | S. cerevisiae deletion strains, locus YML124C, strain tub3, active compounds read low 1.01 | S. cerevisiae deletion strains, locus YMR058W, strain fet3, active compounds read low 1.01 | S. cerevisiae deletion strains, locus YMR078C, strain ctf18, active compounds read low 1.02 | S. cerevisiae deletion strains, locus YMR125W, strain sto1, active compounds read low 1.02 | S. cerevisiae deletion strains, locus YMR129W, active compounds read low 1.02 | S. cerevisiae deletion strains, locus YMR205C, strain PFK2, active compounds read low 1.03 | S. cerevisiae deletion strains, locus YMR223W, strain ubp8, active compounds read low 1.01 | S. cerevisiae deletion strains, locus YMR231W, strain pep5, active compounds read low 1.02 | S. cerevisiae deletion strains, locus YMR263W, strain SAP30, active compounds read low 1 | S. cerevisiae deletion strains, locus YMR307W, strain GAS1, active compounds read low 1.03 | S. cerevisiae deletion strains, locus YNL067W, strain RPL9B, active compounds read low 0.99 | S. cerevisiae deletion strains, locus YNL071W, strain lat1, active compounds read low 1.03 | S. cerevisiae deletion strains, locus YNL153C, strain GIM3, active compounds read low 0.973 | S. cerevisiae deletion strains, locus YNL183C, strain NPR1, active compounds read low 0.908 | S. cerevisiae deletion strains, locus YNL209W, strain ssb2, active compounds read low 1.01 | S. cerevisiae deletion strains, locus YNL233W, strain BNI4, active compounds read low 0.986 | S. cerevisiae deletion strains, locus YNL248C, strain rpa49, active compounds read low 1.02 | S. cerevisiae deletion strains, locus YNL250W, strain rad50, active compounds read low 1.01 | S. cerevisiae deletion strains, locus YNL271C, strain bni1, active compounds read low 1.02 | S. cerevisiae deletion strains, locus YNL298W, strain CLA4, active compounds read low 1.03 | S. cerevisiae deletion strains, locus YNL307C, strain MCK1, active compounds read low 1.02 | S. cerevisiae deletion strains, locus YNL322C, strain KRE1 (second series), active compounds read low 1.01 | S. cerevisiae deletion strains, locus YNL322C, strain KRE1, active compounds read low 0.997 | S. cerevisiae deletion strains, locus YNR049C, strain mso1, active compounds read low 1.01 | S. cerevisiae deletion strains, locus YNR052C, strain pop2, active compounds read low 1.02 | S. cerevisiae deletion strains, locus YOL006C, strain TOP1, active compounds read low 0.96 | S. cerevisiae deletion strains, locus YOL012C, strain htz1 1.06 | S. cerevisiae deletion strains, locus YOL147C, strain pex11, active compounds read low 1.01 | S. cerevisiae deletion strains, locus YOR001W, strain rrp6, active compounds read low 0.986 | S. cerevisiae deletion strains, locus YOR061W, strain CKA2, active compounds read low 1.01 | S. cerevisiae deletion strains, locus YOR069W, strain VPS5, active compounds read low 1 | S. cerevisiae deletion strains, locus YOR070C, strain gyp1, active compounds read low 1.01 | S. cerevisiae deletion strains, locus YOR080W, strain dia2, active compounds read low 1.01 | S. cerevisiae deletion strains, locus YOR083W, strain WHI5, active compounds read low 0.99 | S. cerevisiae deletion strains, locus YOR106W, strain vam3, active compounds read low 1.04 | S. cerevisiae deletion strains, locus YOR136W, strain idh2, active compounds read low 1.02 | S. cerevisiae deletion strains, locus YOR144C, strain elg1, active compounds read low 1.01 | S. cerevisiae deletion strains, locus YOR184W, strain ser1, active compounds read low 1.02 | S. cerevisiae deletion strains, locus YOR231W, strain MKK1, active compounds read low 0.97 | S. cerevisiae deletion strains, locus YOR265W, strain rbl2, active compounds read low 1 | S. cerevisiae deletion strains, locus YOR270C, strain vph1, active compounds read low 1.02 | S. cerevisiae deletion strains, locus YOR290C, strain snf2, active compounds read low 1.04 | S. cerevisiae deletion strains, locus YOR316C, strain cot1, active compounds read low 1.02 | S. cerevisiae deletion strains, locus YPL051W, strain arl3, active compounds read low 1.02 | S. cerevisiae deletion strains, locus YPL078C, strain atp4, active compounds read low 1.02 | S. cerevisiae deletion strains, locus YPL106C, strain sse1, active compounds read low 1.04 | S. cerevisiae deletion strains, locus YPL240C, strain hsp82, active compounds read low 1.01 | S. cerevisiae deletion strains, locus YPL241C, strain CIN2, active compounds read low 1 | S. cerevisiae deletion strains, locus YPL256C, strain CLN2, active compounds read low 0.936 | S. cerevisiae deletion strains, locus YPR119W, strain clb2, active compounds read low 1.01 | S. cerevisiae deletion strains, locus YPR141C, strain kar3, active compounds read low 1.01 | S. cerevisiae deletion strains, locus YPR163C, strain tif3, active compounds read low 1.01 | S. cerevisiae deletion strains, locus YPR167C, strain met16, active compounds read low 1.02 | S. cerevisiae deletion strains, strain wtn01, active compounds read low 1.03 | S. cerevisiae strains, strain wild type, active compounds read low 0.995
